Inconclusive results are not listed. The source made the active and inactive calls. The call rests on the fitted dose curve; in most records, active means well fitted curve in the direction sought with a large enough effect; inconclusive means small, poorly fitted or top-dose-only effect, or another doubt; inactive means no such curve, though single readings can be large or run the other way.
target: Pyruvate kinase PKM (Homo sapiens) (UniProt P14618); test: Secondary LDH Assay for Activators of Human Pyruvate Kinase M1 Isoform: for Probe SAR; details: purified hPK-M1, LDH-coupled NADH fluorescence kinetic; series mostly up to 58.2 µM
Summary of the method: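 Kinetic LDH-coupled read: initial rates from NADH fluorescence loss over 3-6 min, normalized to uninhibited controls. Final conditions 10 nM hPK-M1, 1 uM LDH, PEP 0.1 mM, ADP 4.0 mM, NADH 0.2 mM in Tris-Cl pH 8.0 with KCl and MgCl2.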

Chain of Pyruvate kinase PKM (Homo sapiens) (P14618 whole entry, looked up, canonical isoform): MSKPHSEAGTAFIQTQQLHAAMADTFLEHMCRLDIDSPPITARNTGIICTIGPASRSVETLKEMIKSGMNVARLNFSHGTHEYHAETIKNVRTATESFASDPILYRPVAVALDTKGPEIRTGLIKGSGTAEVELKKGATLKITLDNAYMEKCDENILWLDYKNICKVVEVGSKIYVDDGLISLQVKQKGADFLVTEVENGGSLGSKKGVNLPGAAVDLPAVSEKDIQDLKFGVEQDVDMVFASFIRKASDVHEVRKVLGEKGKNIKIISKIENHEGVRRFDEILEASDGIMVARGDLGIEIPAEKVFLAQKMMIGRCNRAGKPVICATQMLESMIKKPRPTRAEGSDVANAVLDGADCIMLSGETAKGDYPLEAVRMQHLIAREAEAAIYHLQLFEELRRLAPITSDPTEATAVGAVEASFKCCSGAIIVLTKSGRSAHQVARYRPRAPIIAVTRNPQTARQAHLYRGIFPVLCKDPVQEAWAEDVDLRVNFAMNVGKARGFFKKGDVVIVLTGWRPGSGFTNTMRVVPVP

Structure (SMILES)	outcome
Cc1ccc(N(C)S(=O)(=O)c2ccc3c(c2)CCC(=O)N3)cc1C	inactive
Cc1ccc(Nc2c(-c3ccc(C)o3)nc3ccccn23)cc1	inactive
Cc1ccc(NS(=O)(=O)c2ccc3c(c2)CC(=O)N3)cc1C	inactive
Cc1ccc(NS(=O)(=O)c2cccc(F)c2)cc1C	inactive
CC(=O)Nc1ccc(S(=O)(=O)Nc2ccc(C)c(C)c2)cc1	inactive
Cc1ccc2nc(-c3ccc(C)o3)c(Nc3ccc(Cl)cc3)n2c1	inactive
COc1ccc(N2C(=O)c3ccccc3C2=O)cc1	inactive
O=C1CCc2cc(Cl)c(S(=O)(=O)Nc3ccc(Cl)c(Cl)c3)cc2N1	inactive
O=C1c2ccccc2C(=O)N1c1ccccn1	inactive
COc1cccc(Cn2ncc3c4sc(SC)cc4n(C)c3c2=O)c1	inactive
COc1ccc(S(=O)(=O)Nc2ccc(C)c(C)c2)cc1	inactive
Cc1ccc(NS(=O)(=O)c2cccc(C(=O)O)c2)cc1C	inactive
O=C1CCc2cc(S(=O)(=O)Nc3cccc(B(O)O)c3)ccc2N1	inactive
Cc1cc(NS(=O)(=O)c2ccc3c(c2)CCC(=O)N3)ccc1Cl	inactive
O=C1CCc2cc(S(=O)(=O)Nc3ccc(Cl)c(Cl)c3)ccc2N1	inactive
Cc1nc(-c2ccc(S(=O)(=O)Nc3ccc(C)c(C)c3)s2)cs1	inactive
Nc1cccc(S(=O)(=O)N2CCCN(S(=O)(=O)c3ccc4c(c3)OCCO4)CC2)c1	inactive
Cc1ccc(NS(=O)(=O)c2ccc3c(c2)CCC(=O)N3)cc1C	inactive
Cc1ccc(NS(=O)(=O)c2ccc(Cl)cc2)cc1C	inactive
Cc1ccc(NS(=O)(=O)c2cc3c(cc2F)NC(=O)CC3)cc1Cl	inactive
O=C1c2ccccc2C(=O)N1C1CCCCC1	inactive
CC(=O)N1CCc2cc(S(=O)(=O)Nc3ccc(C)c(C)c3)ccc21	inactive
Cc1ccc(NS(=O)(=O)c2cc3c(cc2-c2ccsc2)NC(=O)CO3)cc1C	inactive
Cc1ccc(NS(=O)(=O)c2cc3c(cc2Cl)NC(=O)CO3)cc1C	inactive
Cc1ccc(Cl)cc1NS(=O)(=O)c1cc2c(cc1F)NC(=O)CC2	inactive
COc1cccc(OC2=NS(=O)(=O)c3ccccc32)c1	inactive
O=C1CCc2cc(S(=O)(=O)Nc3ccc4c(c3)OCCO4)ccc2N1	inactive
COc1ccc(OC2=NS(=O)(=O)c3ccccc32)cc1	inactive
O=C1CCc2cc(S(=O)(=O)Nc3ccc(F)c(Cl)c3)ccc2N1	inactive
COc1ccc(NS(=O)(=O)c2ccc3c(c2)CCC(=O)N3)cc1	inactive

Source: PubChem BioAssay AID2620 (National Center for Advancing Translational Sciences (NCATS), 2010)
